Experimental data as given in the supplement of paper PMC7366291.
Where a name gives a salt, the structure may show the parent alone. ± gives the standard deviation.

Each compound was assayed on Danio rerio Tg(wt1b:EGFP) embryo, pronephros (assay: glomerular separation, fold change vs DMSO control; higher = glomeruli further apart (abnormal)). Conditions: 25 µM; exposure: 24-48 hpf.
Summary of the method: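 Using a Fiji macro, distances and angles were calculated from 16 reference points set by hand on maximum projections of pronephroi imaged dorsally (470 nm, 10 z-slices) in agarose-filled 96-well plates. The dechorionated Tg(wt1b:EGFP) zebrafish embryos had received 25 μM compound in 0.5% DMSO in HEPES-buffered E3 with 0.003% PTU from 24 to 48 hpf at 28.5°C. Values more than 2 SD from a feature's mean were excluded. Each feature appears as a fold change over the mean of DMSO-treated embryos from the same day.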
`C[C@]12CC[C@@H]3c4ccc(OS(=O)(=O)O)cc4CC[C@H]3[C@@H]1CCC2=O` [Estropipate] was tested, and the glomerular separation was 1.27 ± 0.59.
Work on `O=C(O)CCNC(=O)c1ccc(/N=N/c2ccc(O)c(C(=O)O)c2)cc1` [Balsalazide Sodium] yielded a glomerular separation of 0.832 ± 0.29.
In the case of `Nc1nc2n[nH]nc2c(=O)[nH]1` [Azaguanine-8], the glomerular separation is reported as 0.905 ± 0.36.
Work on `NCCNCCNCCNCCN` [Tetraethylenepentamine pentahydrochloride] yielded a glomerular separation of 0.956 ± 0.33.
`CCCCOC(=O)c1ccc(O)cc1` [Butylparaben] showed a glomerular separation of 1.67 ± 0.4.
`CC(C)NCC(O)c1cc(O)cc(O)c1` (stereo unspecified) [Metaproterenol sulfate, orciprenaline sulfate] showed a glomerular separation of 1.08 ± 0.74.
Compound `CC1CC(OC(=O)c2ccccc2O)CC(C)(C)C1` (stereo unspecified) [Homosalate] has a glomerular separation of 0.865 ± 0.19.
`O=C1O[C@H]([C@@H](O)CO)C(O)=C1O` [Ascorbic acid] gave a glomerular separation of 1.08 ± 0.33.
`CCCCOC(=O)c1ccc(N)cc1` [Butamben] showed a glomerular separation of 1.07 ± 0.41.
`Cc1ccnc(NS(=O)(=O)c2ccc(N)cc2)n1` [Sulfamerazine] was tested, and the glomerular separation was 0.775 ± 0.22.
With `CN1CCCN=C1/C=C/c1cccc(O)c1` [Oxantel pamoate] the glomerular separation was 0.88 ± 0.16.
`NC(=O)c1cnccn1` [Pyrazinamide] showed a glomerular separation of 0.862 ± 0.21.
Compound `CN(C)C(=N)NC(=N)N` [Metformin hydrochloride] has a glomerular separation of 0.804 ± 0.19.
For `CCC(=O)[C@@]1(C)[C@H](C)C[C@H]2[C@@H]3CCC4=CC(=O)C=C[C@]4(C)[C@H]3[C@@H](O)C[C@@]21C` [Rimexolone], the glomerular separation was 1.28 ± 0.36.
Compound `COc1cc(-c2ccc(=O)[nH]n2)ccc1OC(F)F` [Zardaverine] has a glomerular separation of 1.12 ± 0.48.
`O=C1[C@H]2CCCC[C@H]2C(=O)N1CCCCN1CCN(c2nsc3ccccc23)CC1` [Perospirone] showed a glomerular separation of 1.25 ± 0.36.
`NC[C@H]1O[C@H](O[C@H]2[C@H](O[C@@H]3O[C@H](CO)[C@@H](O)[C@H]3O)[C@@H](O)[C@H](N)C[C@@H]2N)[C@H](N)[C@@H](O)[C@@H]1O` [Ribostamycin sulfate salt] gave a glomerular separation of 0.722 ± 0.22.
`CN(C)CCN1C(=O)c2ccccc2N(C)c2ccccc21` [Dibenzepine hydrochloride] gave a glomerular separation of 1.21 ± 0.68.
Work on `CCCCC(CC)CN1CN(CC(CC)CCCC)CC(C)(N)C1` (stereo unspecified) [Hexetidine] yielded a glomerular separation of 1.05 ± 0.29.
For `CCN(CC)CCOC(=O)C1(c2ccc([N+](=O)[O-])cc2)CCCC1` [Nitrocaramiphen hydrochloride], the glomerular separation was 0.899 ± 0.43.
`CC(C)(C)C(=O)OCOC(=O)[C@@H]1N2C(=O)[C@@H](/N=C/N3CCCCCC3)[C@H]2SC1(C)C` [Pivmecillinam hydrochloride] showed a glomerular separation of 0.772 ± 0.17.
`CO/N=C(\C(=O)N[C@@H]1C(=O)N2C(C(=O)O)=C(COC(C)=O)CS[C@H]12)c1csc(N)n1` [Cefotaxime sodium salt] was tested, and the glomerular separation was 0.857 ± 0.26.
`Cc1cc2c(cc1S(N)(=O)=O)S(=O)(=O)CCC2` [Meticrane] gave a glomerular separation of 0.987 ± 0.28.
`COc1cc(C(=O)OCCCN2CCCN(CCCOC(=O)c3cc(OC)c(OC)c(OC)c3)CC2)cc(OC)c1OC` [Dilazep dihydrochloride] showed a glomerular separation of 1 ± 0.36.
Compound `C=C1c2c(Cl)ccc(O)c2C(=O)C2=C(O)[C@]3(O)C(=O)C(C(N)=O)=C(O)[C@@H](N(C)C)[C@@H]3[C@@H](O)[C@H]12.O=C(O)c1cc(S(=O)(=O)O)ccc1O` [Meclocycline sulfosalicylate] has a glomerular separation of 1.02 ± 0.24.
With `O=C(O)c1ccccc1OP(=O)(O)O` [Fosfosal] the glomerular separation was 0.789 ± 0.23.
Compound `CCOC(=O)n1ccn(C)c1=S` [Carbimazole] has a glomerular separation of 1.35 ± 0.58.
`CC(C)Nc1cccnc1N1CCN(C(=O)c2cc3cc(NS(C)(=O)=O)ccc3[nH]2)CC1` [Delavirdine] was tested, and the glomerular separation was 0.975 ± 0.41.
With `Nc1ccn([C@@H]2CS[C@H](CO)O2)c(=O)n1` [Lamivudine] the glomerular separation was 0.982 ± 0.27.
Compound `CC(=O)CC(c1ccccc1)c1c(O)c2ccccc2oc1=O` (stereo unspecified) [Warfarin] has a glomerular separation of 1.14 ± 0.45.
`C1CCC(C(CC2CCCCN2)C2CCCCC2)CC1` (stereo unspecified) [Perhexiline maleate] showed a glomerular separation of 1.12 ± 0.32.
With `NS(=O)(=O)Cc1noc2ccccc12` [Zonisamide] the glomerular separation was 0.805 ± 0.15.
Compound `CNc1ncnc2c1ncn2[C@@H]1O[C@H](CO)[C@@H](O)[C@H]1O` [N6-methyladenosine] has a glomerular separation of 0.849 ± 0.21.
Work on `NS(=O)(=O)c1cc2c(cc1Cl)NC(CC1CCCC1)NS2(=O)=O` (stereo unspecified) [Cyclopenthiazide] yielded a glomerular separation of 0.818 ± 0.23.
For `Clc1ccc(CCC(Cn2ccnc2)Sc2c(Cl)cccc2Cl)cc1` (stereo unspecified) [Butoconazole nitrate], the glomerular separation was 2.43 ± 1.2.
In the case of `CN(C)CC/C=C1\c2ccccc2CSc2ccccc21` [Dosulepin hydrochloride], the glomerular separation is reported as 1.15 ± 0.25.
